In PubChem BioAssay AID1159580 (chemical genetic matrix, 2015):
Several values for one entry are separate records, joined by “and”; a condition that tells them apart may be missing. Equal entries are not always repeated. Screen size: about 5,500 compounds; about 2,000 (36%) were called active. Another 18% or so got no clear call; they are omitted. No stated cut-off is given here; in the data, active means normalized growth mostly below about 0.91 (no sharp cut-off); inconclusive means no clear call, values can overlap the other calls; inactive means mostly above about 0.92. This is one part of the list.

Experiment: chemical genetic growth profiling, strain panel (AID 1159580);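 further: tested at 20 µM; growth read once vehicle control cultures reached saturation at 30 °C; 1 = growth at the plate median or of vehicle wells; lower values mean less growth of the strain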
Conditions: S. cerevisiae deletion strains, growth OD

Measured: normalized growth

CCCCC1=NC2(CCCC2)C(=O)N1Cc1ccc(-c2ccccc2-c2nn[nH]n2)cc1
inactive: locus YAL013W, strain DEP1, active compounds read low 0.984 | locus YAL021C, strain ccr4, active compounds read low 1.01 | locus YAL026C, strain drs2, active compounds read low 1.01 | locus YAL030W, strain snc1, active compounds read low 1.02 | locus YBL061C, strain skt5, active compounds read low 1.02 | locus YBR009C, strain hhf1, active compounds read low 1.01 | locus YBR021W, strain FUR4, active compounds read low 0.985 | locus YBR023C, strain chs3, active compounds read low 1.01 | locus YBR171W, strain sec66, active compounds read low 1.02 | locus YBR229C, strain ROT2, active compounds read low 0.938 | locus YBR231C, strain swc5, active compounds read low 1.03 | locus YBR279W, strain paf1, active compounds read low 1.01 | locus YCL011C, strain gbp2, active compounds read low 1.03 | locus YCL016C, strain dcc1, active compounds read low 1.01 | locus YCL029C, strain bik1, active compounds read low 0.993 | locus YCL069W, strain vba3, active compounds read low 1.02 | locus YCR088W, strain abp1, active compounds read low 1.02 | locus YDL005C, strain med2, active compounds read low 1.03 | locus YDL035C, strain GPR1, active compounds read low 0.974 | locus YDL040C, strain nat1, active compounds read low 1.02 | locus YDL074C, strain BRE1, active compounds read low 1 | locus YDL101C, strain DUN1, active compounds read low 0.99 | locus YDL134C, strain PPH21, active compounds read low 0.988 | locus YDL185W, strain tfp1, active compounds read low 0.987 | locus YDL192W, strain arf1, active compounds read low 0.985 | locus YDR001C, strain nth1, active compounds read low 1 | locus YDR069C, strain doa4, active compounds read low 1.02 | locus YDR101C, strain arx1, active compounds read low 0.998 | locus YDR137W, strain rgp1, active compounds read low 1.01 | locus YDR150W, strain NUM1, active compounds read low 0.97 | locus YDR159W, strain sac3, active compounds read low 1.02 | locus YDR162C, strain NBP2, active compounds read low 0.982 | locus YDR195W, strain ref2 1.02 | locus YDR297W, strain sur2, active compounds read low 1.02 | locus YDR318W, strain mcm21, active compounds read low 1 | locus YDR334W, strain swr1, active compounds read low 1.02 | locus YDR335W, strain msn5, active compounds read low 1 | locus YDR388W, active compounds read low 0.999 | locus YDR392W, strain spt3, active compounds read low 1.01 | locus YDR502C, strain sam2, active compounds read low 0.982 | locus YEL003W, strain gim4, active compounds read low 1.01 | locus YEL037C, strain rad23, active compounds read low 1.02 | locus YEL061C, strain CIN8 (second series), active compounds read low 1.03 | locus YEL061C, strain CIN8, active compounds read low 0.979 | locus YER015W, strain faa2, active compounds read low 1.02 | locus YER016W, strain bim1, active compounds read low 1.01 | locus YER110C, active compounds read low 0.977 | locus YER111C, strain swi4, active compounds read low 1 | locus YER155C, strain BEM2 (second series), active compounds read low 1.05 | locus YER155C, strain BEM2, active compounds read low 1.01 | locus YER167W, strain BCK2, active compounds read low 0.976 | locus YFR010W, strain ubp6, active compounds read low 1.02 | locus YGL078C, strain dbp3, active compounds read low 0.969 | locus YGL086W, strain mad1, active compounds read low 0.988 | locus YGL167C, strain pmr1, active compounds read low 1.02 | locus YGL173C, strain kem1, active compounds read low 1.02 | locus YGL227W, strain vid30, active compounds read low 1.01 | locus YGL240W, strain doc1, active compounds read low 0.993 | locus YGL248W, strain PDE1, active compounds read low 0.979 | locus YGL253W, strain hxk2, active compounds read low 1.01 | locus YGR078C, strain PAC10, active compounds read low 1.02 | locus YGR135W, strain pre9, active compounds read low 1.02 | locus YGR229C, strain SMI1, active compounds read low 1.01 | locus YGR252W, strain gcn5, active compounds read low 0.931 | locus YHR013C, strain ard1, active compounds read low 1.01 | locus YHR027C, strain rpn1, active compounds read low 1.01 | locus YHR030C, strain SLT2, active compounds read low 0.994 and 0.967 | locus YHR079C, strain IRE1 (second series), active compounds read low 0.989 | locus YHR079C, strain IRE1, active compounds read low 0.973 | locus YHR094C, strain hxt1, active compounds read low 0.992 | locus YHR129C, strain ARP1, active compounds read low 1 | locus YHR142W, strain chs7, active compounds read low 1.01 | locus YHR200W, strain rpn10, active compounds read low 0.99 | locus YIL066C, strain RNR3, active compounds read low 0.974 | locus YIL073C, strain SPO22, active compounds read low 1.01 | locus YIL125W, strain kgd1, active compounds read low 0.966 | locus YIR030C, strain dcg1, active compounds read low 0.978 | locus YJL092W, strain hpr5, active compounds read low 1.01 | locus YJL095W, strain BCK1 (second series), active compounds read low 1.02 | locus YJL095W, strain BCK1, active compounds read low 1.06 and 1.01 | locus YJL115W, strain asf1, active compounds read low 0.999 | locus YJL129C, strain trk1, active compounds read low 1.01 | locus YJL134W, strain LCB3, active compounds read low 0.98 | locus YJL154C, strain vps35, active compounds read low 1.01 | locus YJL164C, strain tpk1, active compounds read low 0.997 | locus YJL166W, strain qcr8, active compounds read low 1.03 | locus YJL168C, strain set2, active compounds read low 0.993 | locus YJL187C, strain SWE1 (second series), active compounds read low 1.01 | locus YJR043C, strain POL32, active compounds read low 1.02 | locus YJR066W, strain TOR1, active compounds read low 0.953 | locus YJR075W, strain HOC1, active compounds read low 1.01
